Measured values reported in paper PMC4336329 (PLoS ONE, 2015).
Out of some 310,000 compounds screened, about 14,000 (4.5%) showed an effect of 50% or more. The effect is printed as a negative number. For the sample, strong results were picked, then their nearest neighbours and some compounds at random.

Target: human ether-à-go-go-related gene (hERG) potassium channel (human, UniProt Q12809)
Experiment: primary screen, population patch clamp on CHO cells stably expressing hERG; higher = less effect of the substance
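Also: peak tail current of the secondary pulse compared with the same well before compound.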

human ether-à-go-go-related gene (hERG) potassium channel, sequence (Q12809 whole entry, looked up): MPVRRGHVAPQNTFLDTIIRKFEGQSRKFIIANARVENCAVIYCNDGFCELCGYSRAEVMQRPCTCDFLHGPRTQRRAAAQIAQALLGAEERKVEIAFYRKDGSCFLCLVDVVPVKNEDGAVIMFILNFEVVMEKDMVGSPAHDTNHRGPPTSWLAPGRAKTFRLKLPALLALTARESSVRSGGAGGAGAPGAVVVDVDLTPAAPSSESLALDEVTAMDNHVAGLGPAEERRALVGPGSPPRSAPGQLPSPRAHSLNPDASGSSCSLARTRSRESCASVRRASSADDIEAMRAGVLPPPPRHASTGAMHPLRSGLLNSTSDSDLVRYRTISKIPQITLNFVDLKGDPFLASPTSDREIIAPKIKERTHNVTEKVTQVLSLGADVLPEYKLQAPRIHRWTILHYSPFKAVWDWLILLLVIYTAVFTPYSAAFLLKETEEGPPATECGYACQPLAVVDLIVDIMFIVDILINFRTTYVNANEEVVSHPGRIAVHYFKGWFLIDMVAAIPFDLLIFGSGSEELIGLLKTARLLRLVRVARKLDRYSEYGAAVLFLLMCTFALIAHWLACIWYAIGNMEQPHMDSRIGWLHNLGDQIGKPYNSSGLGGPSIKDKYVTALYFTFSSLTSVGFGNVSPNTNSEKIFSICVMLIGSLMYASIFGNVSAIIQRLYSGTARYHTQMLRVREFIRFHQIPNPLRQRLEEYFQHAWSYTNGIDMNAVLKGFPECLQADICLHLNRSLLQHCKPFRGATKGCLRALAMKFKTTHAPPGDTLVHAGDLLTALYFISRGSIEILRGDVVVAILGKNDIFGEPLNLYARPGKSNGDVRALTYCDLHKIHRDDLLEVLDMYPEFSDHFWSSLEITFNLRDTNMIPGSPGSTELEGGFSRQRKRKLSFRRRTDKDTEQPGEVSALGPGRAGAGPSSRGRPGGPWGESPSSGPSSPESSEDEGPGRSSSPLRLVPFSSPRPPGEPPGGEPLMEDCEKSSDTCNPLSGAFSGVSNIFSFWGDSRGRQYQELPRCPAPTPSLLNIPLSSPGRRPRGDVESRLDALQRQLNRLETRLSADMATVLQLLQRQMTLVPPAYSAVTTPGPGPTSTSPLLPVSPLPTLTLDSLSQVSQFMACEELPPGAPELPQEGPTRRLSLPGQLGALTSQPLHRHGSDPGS

Structure (SMILES) | hERG current change (%, negative = inhibition) at 10uM [%]
O=C(COC(=O)[C@@H]1CCCN1S(=O)(=O)c1ccccc1F)Nc1ccc(OC(F)F)cc1 | -61.7
N/C(Cc1ccc(Cl)cc1)=N\OC(=O)Cc1ccc([N+](=O)[O-])cc1 | -4.32
CCCCNC(=O)O[C@H]1C[C@@H]2CCN3C(=O)CCC(C)(C)[C@H](C1)[C@H]23 | -23.5
COC(=O)CCC(=O)OC1(C)C(=O)C2=CN(C3CCCC3)C(c3ccc(OC)cc3)=CC2=C(Br)C1=O (centres unmarked) | -52.6
Nc1nonc1-n1nnc(C(=O)N/N=C/c2cccc(Cl)c2)c1CSc1ccc(Cl)cc1 | 23.9
Cc1ccccc1C(=O)N1CCC(C(=O)Nc2nc3ccc(F)cc3s2)CC1 | -42.8
Cn1cccc1CC(=O)NNC(=O)Nc1ccccc1F | 7.76
CCOc1ccc(-n2c(C)nnc2SCC(=O)N(CC)CC)cc1 | 2.63
Cc1ccc(N(CC(O)CN2C(=O)NC(C)(C)C2=O)S(=O)(=O)c2ccc([N+](=O)[O-])cc2)cc1 (centres unmarked) | -32.7
COc1ccccc1N1CCN(S(=O)(=O)c2ccccc2F)CC1 | -23.3
COC(=O)c1ccc(N2CCc3ccccc32)c([N+](=O)[O-])c1 | 10.5
CCN1CCN(C(CNS(=O)(=O)c2ccccc2)c2ccccc2)CC1 (centres unmarked) | -34.8
Cc1cccc2sc(N(CCCN3CCOCC3)C(=O)CS(=O)(=O)c3ccc(F)cc3)nc12.Cl | -16.9
O=C(CSc1nc2ccccc2nc1N1CCOCC1)N1CCN(c2ccccc2)CC1 | -39.2
CN(Cc1cccs1)C(=O)CCCc1c[nH]c2ccccc12 | -1.49
Cc1ccc2c(c1)/C(=C/c1ccc(F)cc1)C(=O)N2 | 10.5
CC(C)=CC(=O)N1CCCC(N2CCN(c3ccccc3C)CC2)C1 (centres unmarked) | -16
CCOc1ccc(NC(=O)CN(C)S(=O)(=O)c2ccc3c(c2)CCC(=O)N3)cc1 | -41.3
Cl.OCCN1CCN(CCOc2ccccc2-c2ccccc2)CC1 | -24.1
OC1(c2cccs2)CN(c2ccc(Cl)cc2)C2=[N+]1CCCC2.[Br-] (centres unmarked) | -59.5
COc1ccc(C2=NOC3(CC(=O)N(c4ccc(C)cc4)C3=O)C2)c(OC)c1 (centres unmarked) | 4.08

Structure (SMILES) | hERG current change (%, negative = inhibition) at 10uM [%]
O=C(CC1CCCCC1)Nc1ccccc1-c1ccccc1 | 6.47
C=CCn1c(O)c(N=NC(=O)CNC(=O)/C=C/c2ccco2)c2ccccc21 | -58.2
CCSc1nsc(NC(=O)Nc2cccc(C(C)=O)c2)n1 | 10.5
CCOC(=O)C1CCCN(C(=O)CSc2nccn2C)C1 (centres unmarked) | -0.344
CC(=O)N1c2ccc([N+](=O)[O-])cc2NC(=O)CC1C (centres unmarked) | 22.2
CCOc1cc(CNCCO)ccc1OCC(=O)NC(C)(C)C.Cl | 15.7
Cc1c(CCOC(=O)c2ccc([N+](=O)[O-])cc2)sc[n+]1CC(=O)c1ccccc1.[Br-] | -63.7
CC(C)C[C@H](NC(=O)c1cc2cc(Cl)ccc2n1C)C(=O)N1CCC(C(=O)O)CC1 | 13.5
Cc1cc(C)c(C)c(S(=O)(=O)NCc2ccc(C(=O)N3CCN(C)CC3)cc2)c1C | -4.7
COCCN1Cc2cccc(C(=O)Nc3ccc4c(c3)OCCO4)c2C1=O | -5.24
COc1ccc(C(=O)N/N=C/c2ccc(OC)c(COc3ccc(F)cc3)c2)cc1 | -35.2
O=C(CCCc1ccccc1)c1ccc2c(c1)OCCO2 | -5.25
COc1cnc(-c2ccccn2)nc1Oc1ccc(Cl)cc1 | -0.157
O=C(CCCC1=NS(=O)(=O)c2ccccc2N1)N1CCN(c2ccccc2)CC1 | -1.79
CC(C)CNC(=S)N1CCC(Cc2ccccc2)CC1 | -40.1
CCOc1ccc(S(=O)(=O)NCCC(=O)N2CCN(c3ncccn3)CC2)cc1 | -8.57
Nc1cccc2c1C(=O)N(CCOc1ccccc1F)C2=O | 20.2
O=C(c1ccncc1)c1ccc(N2CCN(C3CC(=O)N(Cc4ccccc4)C3=O)CC2)cc1 (centres unmarked) | -76.2
Cc1nnc(SCC(=O)Nc2ccc(N3CCOCC3)cc2)o1 | 10.3
O=C(C1CCN(CC2CC=CCC2)CC1)N(CCc1ccccc1)Cc1ccccc1 (centres unmarked) | -72
Cc1cccc(NC(=O)Cn2cnc3c(cnn3-c3ccc(F)cc3)c2=O)c1C | 2.99

Structure (SMILES) | hERG current change (%, negative = inhibition) at 10uM [%]
Cc1c(O)ccc2c(=O)c(-c3nncn3-c3ccccc3)coc12 | 21.2
Cc1onc(-c2c(F)cccc2Cl)c1C(=O)Nc1cccc2nsnc12 | -20.6
Cc1ccc2c(c1)NC(=O)C(CC(=O)NCCCN1CCCC1)O2 (centres unmarked) | 12.6
CN1CCN(c2ccc(C(N)=O)cc2[N+](=O)[O-])CC1 | 7.57
CN(C)S(=O)(=O)N1CCN(c2cc(Cl)ccc2Cl)CC1 | -8.38
Fc1ccc(N2CCN(Cc3cn[nH]c3-c3ccccc3)CC2)cc1 | -59.2
O=C(CCn1c(=S)oc2ccccc21)N1CCN(c2ccc(F)cc2)CC1 | -25.3
OCCC1CN(Cc2cc(F)ccc2F)CCN1CCCc1ccccc1 (centres unmarked) | -70.3
Cc1cc(C)c(NC(=O)CN(C)CC(=O)N(C)CC(=O)Nc2c(Cl)cccc2Cl)c(C)c1 | 9.65
Clc1cccc(N/N=C/c2ccncc2)c1 | -10.2
Cc1ccc(C2C(C#N)=C(N)OC3=C2C(=O)CC(C)(C)C3)s1 (centres unmarked) | -4.59
COc1ccccc1C(=O)C1CCCN(C(=O)Nc2ccccc2F)C1 (centres unmarked) | 37.3
O=C(CSCc1ccc(Cl)cc1)N1CCN(Cc2ccc3c(c2)OCO3)CC1 | -48.2
COc1ccccc1NC(=S)N(c1ccccc1)C(C)C | 6.18
NC(=O)c1ncc(C(F)(F)F)cc1Oc1ccc(C(F)(F)F)cc1 | 24.9
CCOCCCNC(=O)c1cc2c(s1)-c1ccccc1SC2 | -5.28
Fc1cccc(NC(=S)Nc2ccc(Br)cc2)c1 | 10.3
COc1ccc(-n2nc(C(=O)N3CCN(Cc4ccc5c(c4)OCO5)CC3)c3ccccc3c2=O)cc1 | -4.87
Cc1nc(Nc2nc3c(c(=O)[nH]2)CCC3)nc2ccccc12 | -10.2
C/C(=C/c1ccccc1)C(=O)N1CC(C)OC(C)C1 (centres unmarked) | 11.7
CCN(C(=O)COC(=O)C1CCN(S(=O)(=O)c2ccc(C)c(C)c2)CC1)C1CCCCC1 | -10.4

Structure (SMILES) | hERG current change (%, negative = inhibition) at 10uM [%]
O=C(Nc1cccc(F)c1)NC1CCN(Cc2ccccc2)CC1 | -56.4
CCOc1ccccc1CN1CCC(n2nccc2NC(=O)CCCc2ccccc2)CC1 | -83.7
COC(=O)c1cccc(C(=O)N2CCCC(C(=O)c3cc(F)ccc3F)C2)c1 (centres unmarked) | -21
Cc1oc(-c2ccc(Cl)cc2)nc1CN1CCCN(C(=O)c2ccco2)CC1 | -72.4
COc1ccc(-c2cc3ccccc3n2CC(O)CN2CCN(CCO)CC2)cc1 (centres unmarked) | -29.9
CCCSc1nc2c(c(=O)[nH]c(=O)n2C)n1Cc1ccccc1 | -17.4
CC(C)N(CCc1ccncc1)C(=S)Nc1cccc(Cl)c1 | -71.3
CCC(Sc1nc(N)c(NC(=O)c2ccc(Br)o2)c(=O)[nH]1)C(=O)O (centres unmarked) | 15.4
O=C(O)CCC(C(=O)O)n1c(O)c(C2=c3ccccc3=NC2=O)sc1=S (centres unmarked) | 20.5
COc1ccc(CCNC(=O)c2c(N)n(CCN3CCOCC3)c3nc4ccccc4nc23)cc1 | -0.58
CCCC[n+]1c(-c2ccc(Cl)cc2Cl)csc1Nc1ccccc1.[Cl-] | -6.7
COc1cccc2sc(=NC(=O)CS(=O)(=O)c3ccc(F)cc3)n(C)c12 | -0.213
Cc1ccc(C2CC(=O)N3CN(c4ccc(Br)cc4)CSC3=C2C#N)o1 (centres unmarked) | 11.1
CCOc1ccc(C(=O)NCC(=O)OCC(=O)Nc2ccccc2OC)cc1 | -18.1
O=C(Nc1nnc(-c2ccc(Cl)cc2)o1)c1ccc(N2C(=O)CCC2=O)cc1 | 12.9
CCCc1nc2c(c(=O)c3ccccc3n2C)c(=O)n1C1CCCCCC1 | -10.1
Cn1nc(-c2ccccc2F)c2cc(C(=O)N3CCN(C(=O)c4ccco4)CC3)sc21 | -57.2
C=CCNC(=O)NC(=O)CN1C(=O)NC(c2ccccc2)(c2ccccc2)C1=O | -69.5
CC1(OC(=O)C2CCCC2)C(=O)C=C2C=C(c3ccsc3)N(Cc3ccccc3)C=C2C1=O (centres unmarked) | -52.5
COCCSc1ccccc1C(=O)Nc1ccc([N+](=O)[O-])cc1OC | -39.9
